AC50 and outcome data for 15 compounds are collected here from PubChem BioAssay (EPA / NIEHS).

Read-out in experiment [1]: Interferon-gamma inducible Protein 10 (IP10), CXCL10 (gene 3627)
Briefly: BSK_hDFCGF_IP10: BioMAP Diversity Plus: hDFCGF Assay for Interferon-gamma inducible Protein 10 (IP10) Biomarker Activity (AID 2283053). Conditions: primary human foreskin fibroblasts; actives raise or lower the signal. The procedure, abridged: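 ELISA read-out of IP-10 (CXCL10) from primary human skin fibroblasts, 24 h after compound addition. Gain or loss of signal versus DMSO baseline, bidirectional curve fitting.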

Read-out in experiment [2]: Urokinase-type plasminogen activator receptor (uPAR), PLAUR (gene 5329)
Briefly: BSK_CASM3C_uPAR: BioMAP Diversity Plus: CASM3C Assay for Urokinase-type plasminogen activator receptor (uPAR) Biomarker Activity (AID 2283054).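 Further: cell-surface uPAR protein level quantified by ELISA.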 The settings on record: primary human coronary artery smooth muscle cells; actives raise or lower the signal.

Read-out in experiment [3]: Vascular cell adhesion molecule 1 (VCAM1), VCAM1 (gene 7412)
Briefly: BSK_CASM3C_VCAM1: BioMAP Diversity Plus: CASM3C Assay for Vascular cell adhesion molecule 1 (VCAM1) Biomarker Activity (AID 2283055).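 Further: VCAM-1 protein level quantified by ELISA on the cells.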 Conditions: primary human coronary artery smooth muscle cells; actives raise or lower the signal.

Read-out in experiment [4]: Collagen III, COL3A1 (gene 1281)
Briefly: BSK_hDFCGF_CollagenIII: BioMAP Diversity Plus: hDFCGF Assay for Collagen III Biomarker Activity (AID 2283056). Conditions: primary human foreskin fibroblasts; actives raise or lower the signal. The gist of the method: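 Response relative to DMSO, fitted in both directions, reflects ELISA-measured collagen III in human primary skin fibroblasts 24 h after compound addition.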

Read-out in experiment [5]: Epidermal growth factor receptor (EGFR), EGFR (gene 1956)
Description: BSK_hDFCGF_EGFR: BioMAP Diversity Plus: hDFCGF Assay for Epidermal growth factor receptor (EGFR) Biomarker Activity (AID 2283057). The settings on record: primary human foreskin fibroblasts; actives raise or lower the signal. The gist of the method: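 ELISA readout of EGFR on human dermal fibroblasts (primary foreskin cells), 24 h post-dosing; bidirectional curve fit vs DMSO baseline, gain or loss of signal scored.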

Read-out in experiment [6]: Interleukin-8 (IL8), CXCL8 (gene 3576)
Description: BSK_hDFCGF_IL8: BioMAP Diversity Plus: hDFCGF Assay for Interleukin-8 (IL8) Biomarker Activity (AID 2283058). Conditions: primary human foreskin fibroblasts; actives raise or lower the signal. The gist of the method: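 Fibroblast monolayers (human foreskin, hDFCGF) received test chemical for 24 h before ELISA detection of IL-8; either increases or decreases relative to DMSO count as activity.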

Experiment [7] is described as follows: BSK_hDFCGF_Proliferation: Cell Proliferation Assessment in the BioMAP Diversity Plus: hDFCGF Assay (AID 2283059).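 Further: curves fitted for both rise and fall of signal versus DMSO baseline.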 The settings on record: primary human foreskin fibroblasts. The gist of the method:
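Steps: dose primary human dermal fibroblasts (foreskin); […] fix in 10% TCA; stain with 0.1% SRB; read 560 nm; fit gain or loss of signal against DMSO.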

Read-out in experiment [8]: Macrophage colony-stimulating factor (MCSF), CSF1 (gene 1435)
Description: BSK_hDFCGF_MCSF: BioMAP Diversity Plus: hDFCGF Assay for Macrophage colony-stimulating factor (MCSF) Biomarker Activity (AID 2283060). Conditions: primary human foreskin fibroblasts; actives raise or lower the signal. The procedure, abridged:
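fibroblasts (human foreskin, primary), 24 h post-dose; M-CSF by ELISA; bidirectional fit, DMSO = baseline.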

Experiment [9] can be described thus: BSK_hDFCGF_SRB: Viability Assessment in the BioMAP Diversity Plus: hDFCGF Assay (AID 2283061).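 Further: cells exposed to compound for 24 h before the read.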 The settings on record: primary human foreskin fibroblasts. The procedure, abridged: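 SRB-based viability read on primary human skin fibroblasts at 24 h: TCA fixation, 0.1% dye, 560 nm. Gain or loss of signal is fitted against the DMSO negative control.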
Read-out in experiment [10]: TIMP metallopeptidase inhibitor 1 (TIMP1), TIMP1 (gene 7076)
Description: BSK_hDFCGF_TIMP1: BioMAP Diversity Plus: hDFCGF Assay for TIMP metallopeptidase inhibitor 1 (TIMP1) Biomarker Activity (AID 2283062). Conditions: primary human foreskin fibroblasts; actives raise or lower the signal. The procedure, abridged:
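Bidirectional curve fitting against DMSO baseline yielded this endpoint, based on ELISA detection of TIMP-1 in primary human foreskin fibroblasts exposed to compound for 24 h.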

The source made the active and inactive calls. How the source made its calls: active means hit-call score of the fitted dose curve at least 0.9, where 1 is the maximum; inactive means score below 0.9.

With `Cc1ccccc1OP(=O)(Oc1ccccc1C)Oc1ccccc1C`, the AC50 (as a rule, the concentration at which the activity in the assay is half-maximal) in [1] is 11.2 µM (active); in experiment [2] it was 20 µM (active); in experiment [3], 32.4 µM (active); in [5], 11.8 µM (active); in [7], 4.26 µM (active); in experiment [8], 7.75 µM (active). Moreover, the AC50 is 8.28 µM (active) in experiment [9] and 11.7 µM (active) in experiment [10]. Also, the result in [4] and in experiment [6] was inactive.

Turning to `Cc1cc(Cl)ccc1OC(C)C(=O)O` (configuration not stated), the outcome in [1], in experiment [2], in experiment [3], in experiment [4], in experiment [6] and in [7] was inactive. The outcome in experiment [8], in experiment [9] and in [10] was inactive.

Regarding `NC(=O)CCl`, the outcome in [1], in experiment [2], in experiment [3], in experiment [5], in experiment [6] and in experiment [7] was inactive. The result in [8], in experiment [9] and in experiment [10] was inactive. Moreover, in experiment [4], the AC50 is 9.58 µM (active).

Regarding `CCCCCCCCCCCCN(C)C`, the outcome in experiment [1], in experiment [2], in experiment [3], in experiment [4], in experiment [5] and in [6] was inactive. Besides, the outcome in experiment [7], in [8], in [9] and in experiment [10] was inactive.

With `OC(Cc1ccccc1Cl)(Cn1[nH]cnc1=S)C1(Cl)CC1` (configuration not stated), the AC50 was 29.5 µM (active) in experiment [1]; 32.5 µM (active) in experiment [2]; 36.3 µM (active) in experiment [3]; 9.86 µM (active) in [4]; 35.2 µM (active) in experiment [7]; 15 µM (active) in experiment [8]. The outcome in [6], in experiment [9] and in experiment [10] was inactive.

Turning to `CCOP(=S)(OCC)OP(=S)(OCC)OCC`, the AC50 in experiment [1] was 29.6 µM (active); in experiment [3], 20 µM (active); in [7], 23.2 µM (active). Also, the outcome in [2], in experiment [4], in experiment [6], in [8], in experiment [9] and in experiment [10] was inactive.

As for `O=[N+]([O-])c1cccc2ccccc12`, the outcome in experiment [1], in experiment [3], in [5], in [6], in [7] and in [8] was inactive. Further, the outcome in experiment [9] and in experiment [10] was inactive. Also, in experiment [2], the AC50 was 20 µM (active).

For the compound `CC(C)O.CC(C)O.OCCN(CCO)CCO.OCCN(CCO)CCO.[Ti]`, the AC50 in [1] is 30.9 µM (active); in experiment [8], 20 µM (active). For the same compound, the result in [2], in experiment [3], in [4], in experiment [5], in [6] and in experiment [7] was inactive. Besides, the result in [9] and in [10] was inactive.

On to `C[C@]12CC[C@@H](O)C[C@@H]1CC[C@@H]1[C@@H]2CC[C@]2(C)C(=O)CC[C@@H]12`, for which the outcome in [1], in [2], in [3], in experiment [4], in experiment [5] and in experiment [6] was inactive. Besides, the outcome in [7], in experiment [8], in experiment [9] and in [10] was inactive.

Take `CCN(CC)C(=O)C(Cl)=C(C)OP(=O)(OC)OC`: the outcome in [1], in experiment [2], in experiment [3], in experiment [4], in experiment [5] and in [6] was inactive. Moreover, the outcome in experiment [7], in experiment [8], in experiment [9] and in experiment [10] was inactive.

Consider `Oc1cc(Cl)c(Cl)cc1Cl`, for which the AC50 in [1] is 20 µM (active); in [4] it was 27.7 µM (active); in experiment [7], 15.2 µM (active); in [9], 31.8 µM (active). The outcome in [2], in [3], in experiment [6], in experiment [8] and in experiment [10] was inactive.

Take `CCOC(=O)CC(=O)CCl`: the result in experiment [1], in experiment [2], in [4], in experiment [6], in experiment [9] and in [10] was inactive. Further, the AC50 in experiment [3] is 20 µM (active); in experiment [7], 19 µM (active); in [8] it was 20 µM (active).

`COc1ccccc1N`: the outcome in experiment [1], in experiment [2], in experiment [3], in experiment [4], in [6] and in [7] was inactive. The outcome in experiment [8], in experiment [9] and in experiment [10] was inactive.

As for `OC(Cc1ccccc1Cl)(Cn1cncn1)C1(Cl)CC1` (configuration not stated), the result in [1], in experiment [2], in experiment [3], in experiment [5], in experiment [6] and in [7] was inactive. In addition, the outcome in experiment [8], in experiment [9] and in [10] was inactive.

As for `O=C1C=CC(=O)c2ccccc21`, the half-maximal activity concentration (AC50) in experiment [1] was 1.55 µM (active); in experiment [2], 4.99 µM (active); in experiment [3] it was 3.84 µM (active); in [4], 1.27 µM (active); in [7], 0.905 µM (active); in experiment [8], 1.17 µM (active). The AC50 in [9] is 1.63 µM (active); in experiment [10], 2.41 µM (active). The result in experiment [5] and in experiment [6] was inactive.
